Measured values reported in PubChem BioAssay (EPA / NIEHS).
Active and inactive are the calls of the source. The calls were made as follows: active = hit-call score of the fitted dose curve at least 0.9, where 1 is the maximum; inactive = score below 0.9.

Key:
Conditions in all cases: mRNA level, 48 h; actives raise or lower the signal
[1] = read-out: ABC Transporter (ABCC3), ABCC3 (gene 8714); assay: LTEA_HepaRG_ABCC3: Life Technologies and Expression Analysis (LTEA) Assay for ABC Transporter (ABCC3) using HepaRG (AID 2283462)
Summary of the method: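 Differentiated human HepaRG cells exposed 48 h in serum-free induction medium, 0.5% DMSO vehicle, 8-point half-log series to 100 uM in duplicate. ABCC3 mRNA by qRT-PCR, normalised to ACTB, GAPDH, POLR2A; bidirectional fit vs DMSO.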

[2] = read-out: ABC Transporter (ABCB11), ABCB11 (gene 8647); assay: LTEA_HepaRG_ABCB11: Life Technologies and Expression Analysis (LTEA) Assay for ABC Transporter (ABCB11) using HepaRG (AID 2283463)
Summary of the method: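 Using HepaRG cultures held in 0.5% DMSO, chemicals were tested at half-log dilutions from 100 uM for 48 h. Induction or suppression of ABCB11 mRNA, normalized to ACTB, GAPDH and POLR2A, was fitted bidirectionally against vehicle.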

[3] = read-out: ABC Transporter (ABCC2), ABCC2 (gene 1244); assay: LTEA_HepaRG_ABCC2: Life Technologies and Expression Analysis (LTEA) Assay for ABC Transporter (ABCC2) using HepaRG (AID 2283464)
Summary of the method: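 Differentiated HepaRG cells in serum-free induction medium exposed 48 h to eight half-log concentrations up to 100 uM, 0.5% DMSO, in duplicate. ABCC2 mRNA measured by qRT-PCR (TaqMan, Fluidigm), normalized to ACTB, GAPDH and POLR2A. Fitted in both directions against DMSO.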

[4] = read-out: Broad substrate specificity ATP-binding cassette transporter ABCG2 (Homo sapiens) (UniProt Q9UNQ0); assay: LTEA_HepaRG_ABCG2: Life Technologies and Expression Analysis (LTEA) Assay for ABC Transporter (ABCG2) using HepaRG (AID 2283465)
Summary of the method: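 Gene expression of ABCG2 in HepaRG liver cells is quantified by qRT-PCR following 48 h exposure across an eight-point series topping at 100 uM. Values come from bidirectional fitting relative to DMSO vehicle.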

[5] = read-out: ATP-citrate lyase (ACLY), ACLY (gene 47); assay: LTEA_HepaRG_ACLY: Life Technologies and Expression Analysis (LTEA) Assay for ATP-citrate lyase (ACLY) using HepaRG (AID 2283466)
Summary of the method: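 ACLY expression changes in human HepaRG liver cells are quantified by qRT-PCR after 48 h exposure to test chemicals (maximum 100 uM, half-log steps). Values are fitted in both directions relative to 0.5% DMSO vehicle.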

[6] = read-out: Peroxisomal acyl-coenzyme A oxidase 1 (ACOX1) gene, ACOX1 (gene 51); assay: LTEA_HepaRG_ACOX1: Life Technologies and Expression Analysis (LTEA) Assay for Peroxisomal acyl-coenzyme A oxidase 1 (ACOX1) gene using HepaRG (AID 2283467)
Summary of the method: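 Human HepaRG hepatic cultures, 48 h treatment with test chemicals up to 100 uM. ACOX1 expression read by qRT-PCR relative to 0.5% DMSO vehicle.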

[7] = read-out: Alkaline Phosphatase, Placental (ALPP) gene, ALPP (gene 250); assay: LTEA_HepaRG_ALPP: Life Technologies and Expression Analysis (LTEA) Assay for Alkaline Phosphatase, Placental (ALPP) gene using HepaRG (AID 2283468)
Summary of the method: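 HepaRG cells plated 48 h, then exposed in duplicate for 48 h in serum-free induction medium to 8-point half-log series from 100 uM in 0.5% DMSO. ALPP mRNA by TaqMan qRT-PCR, normalized to ACTB/GAPDH/POLR2A; bidirectional fit versus DMSO.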

[8] = read-out: Bcl-2 (BAD) gene, BAD (gene 572); assay: LTEA_HepaRG_BAD: Life Technologies and Expression Analysis (LTEA) Assay for Bcl-2 (BAD) gene using HepaRG (AID 2283469)
Summary of the method: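 Activity values reflect up- or down-regulation of BAD mRNA in human HepaRG hepatic cells treated 48 h in serum-free medium, with eight-point half-log dosing capped at 100 uM and 0.5% DMSO vehicle.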

[9] = read-out: Bcl-2 (BAX) gene, BAX (gene 581); assay: LTEA_HepaRG_BAX: Life Technologies and Expression Analysis (LTEA) Assay for Bcl-2 (BAX) gene using HepaRG (AID 2283470)
Summary of the method: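 Cells were thawed, plated for 48 h, moved to serum-free induction medium and dosed for 48 h (highest concentration 100 uM, half-log steps, 0.5% DMSO). Total RNA was then analysed for BAX expression by qRT-PCR.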

[10] = read-out: Alpha-fetoprotein (AFP) gene, AFP (gene 174); assay: LTEA_HepaRG_AFP: Life Technologies and Expression Analysis (LTEA) Assay for Alpha-fetoprotein (AFP) gene using HepaRG (AID 2283472)
Summary of the method: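 Chemicals were tested on differentiated HepaRG cells for 48 hours at eight concentrations up to 100 uM, with 0.5% DMSO as vehicle. AFP expression was then quantified by qRT-PCR and analyzed for gain or loss relative to DMSO.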

BCL2L11 (gene 10018) = assay: LTEA_HepaRG_BCL2L11: Life Technologies and Expression Analysis (LTEA) Assay for Bcl-2 (BCL2L11) gene using HepaRG (AID 2283473)
Summary of the method: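 Differentiated human HepaRG cells were exposed 48 h in serum-free induction medium to eight half-log concentrations up to 100 uM in 0.5% DMSO, in duplicate. BCL2L11 mRNA was quantified by TaqMan qRT-PCR, normalized to ACTB, GAPDH and POLR2A; induction or repression fitted versus DMSO.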

[11] = read-out: Apolipoprotein A-V (APOA5) gene, APOA5 (gene 116519); assay: LTEA_HepaRG_APOA5: Life Technologies and Expression Analysis (LTEA) Assay for Apolipoprotein A-V (APOA5) gene using HepaRG (AID 2283474)
Summary of the method: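 Differentiated HepaRG cells in serum-free induction medium, exposed 48 h in duplicate to eight half-log concentrations topping at 100 uM (0.5% DMSO). APOA5 mRNA by Fluidigm TaqMan qRT-PCR, normalized to ACTB, GAPDH and POLR2A; bidirectional fit versus DMSO.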

[12] = read-out: Apoptosis regulator Bcl-2 (Homo sapiens) (UniProt P10415); assay: LTEA_HepaRG_BCL2: Life Technologies and Expression Analysis (LTEA) Assay for Bcl-2 gene using HepaRG (AID 2283475)
Summary of the method: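 Plated human HepaRG cells are exposed to test chemicals for 48 h across eight concentrations from 100 uM downward in half-log steps (0.5% DMSO). BCL2 expression is then measured by qRT-PCR with housekeeping normalisation and fitted bidirectionally against vehicle.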

[13] = read-out: Bcl-2 (BID) gene, BID (gene 637); assay: LTEA_HepaRG_BID: Life Technologies and Expression Analysis (LTEA) Assay for Bcl-2 (BID) gene using HepaRG (AID 2283476)
Summary of the method: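 Cells are plated, cultured 48 h, switched to serum-free induction medium, then dosed 48 h (100 uM top, half-log steps, 0.5% DMSO). RNA is isolated and BID expression read by qRT-PCR.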

Caspase-3 (Homo sapiens) = Caspase-3 (Homo sapiens) (UniProt P42574); assay: LTEA_HepaRG_CASP3: Life Technologies and Expression Analysis (LTEA) Assay for cysteine-aspartic acid protease (CASP3) using HepaRG (AID 2283477)
Summary of the method: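 Differentiated HepaRG cells, plated 48 h, were treated in duplicate in serum-free induction medium for 48 h with eight half-log concentrations up to 100 uM in 0.5% DMSO. CASP3 mRNA measured by qRT-PCR, normalized to ACTB, GAPDH, POLR2A.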

[14] = read-out: Cytochrome P450 (CYP24A1), CYP24A1 (gene 1591); assay: LTEA_HepaRG_CYP24A1: Life Technologies and Expression Analysis (LTEA) Assay for Cytochrome P450 (CYP24A1) using HepaRG (AID 2283478)
Summary of the method: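 HepaRG cells plated 48 h, then exposed in duplicate in serum-free induction medium for 48 h to 8-point half-log series from 100 uM in 0.5% DMSO. CYP24A1 mRNA by Fluidigm qRT-PCR, normalized to ACTB, GAPDH, POLR2A; bidirectional fit versus DMSO.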

[15] = read-out: Cytochrome P450 (CYP1A2), CYP1A2 (gene 1544); assay: LTEA_HepaRG_CYP1A2: Life Technologies and Expression Analysis (LTEA) Assay for Cytochrome P450 (CYP1A2) using HepaRG (AID 2283479)
Summary of the method: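 Differentiated human HepaRG cells in serum-free induction medium exposed 48 hours in duplicate to 8 half-log concentrations from 100 uM, 0.5% DMSO. CYP1A2 mRNA quantified by qRT-PCR, normalized to ACTB, GAPDH and POLR2A; bidirectional fitting versus DMSO.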

[16] = read-out: cysteine-aspartic acid protease (CASP8), CASP8 (gene 841); assay: LTEA_HepaRG_CASP8: Life Technologies and Expression Analysis (LTEA) Assay for cysteine-aspartic acid protease (CASP8) using HepaRG (AID 2283480)
Summary of the method: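 Concentration-response in duplicate up to 100 uM (half-log steps, 0.5% DMSO) on differentiated HepaRG cultures for 48 h. Expression change of CASP8 mRNA is determined by TaqMan qRT-PCR with housekeeping-gene normalization.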

[17] = read-out: Cytochrome P450 (CYP2B6), CYP2B6 (gene 1555); assay: LTEA_HepaRG_CYP2B6: Life Technologies and Expression Analysis (LTEA) Assay for Cytochrome P450 (CYP2B6) using HepaRG (AID 2283481)
Summary of the method: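 Differentiated human HepaRG cells in serum-free induction medium, dosed in duplicate for 48 h over 8 half-log concentrations topping at 100 uM (0.5% DMSO). CYP2B6 mRNA measured by TaqMan qRT-PCR, normalized to ACTB, GAPDH, POLR2A; bidirectional fit versus DMSO.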

[18] = read-out: adenosine kinase (ADK) gene, ADK (gene 132); assay: LTEA_HepaRG_ADK: Life Technologies and Expression Analysis (LTEA) Assay for adenosine kinase (ADK) gene using HepaRG (AID 2283471)
Summary of the method: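 Following 48 h exposure of HepaRG cells in 0.5% DMSO (top concentration 100 uM, duplicate wells), ADK mRNA induction or suppression was measured by qRT-PCR, normalised to ACTB/GAPDH/POLR2A, and fitted bidirectionally relative to vehicle.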

Sequence of Apoptosis regulator Bcl-2 (Homo sapiens) (P10415 whole entry, looked up): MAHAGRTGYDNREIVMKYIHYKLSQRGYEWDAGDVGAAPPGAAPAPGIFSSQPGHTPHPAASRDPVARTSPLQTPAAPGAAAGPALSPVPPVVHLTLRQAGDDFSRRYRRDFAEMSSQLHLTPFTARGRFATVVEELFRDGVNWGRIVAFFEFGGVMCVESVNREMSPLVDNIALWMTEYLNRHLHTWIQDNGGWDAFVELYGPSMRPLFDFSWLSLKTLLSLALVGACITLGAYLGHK
Sequence of Broad substrate specificity ATP-binding cassette transporter ABCG2 (Homo sapiens) (Q9UNQ0 whole entry, looked up): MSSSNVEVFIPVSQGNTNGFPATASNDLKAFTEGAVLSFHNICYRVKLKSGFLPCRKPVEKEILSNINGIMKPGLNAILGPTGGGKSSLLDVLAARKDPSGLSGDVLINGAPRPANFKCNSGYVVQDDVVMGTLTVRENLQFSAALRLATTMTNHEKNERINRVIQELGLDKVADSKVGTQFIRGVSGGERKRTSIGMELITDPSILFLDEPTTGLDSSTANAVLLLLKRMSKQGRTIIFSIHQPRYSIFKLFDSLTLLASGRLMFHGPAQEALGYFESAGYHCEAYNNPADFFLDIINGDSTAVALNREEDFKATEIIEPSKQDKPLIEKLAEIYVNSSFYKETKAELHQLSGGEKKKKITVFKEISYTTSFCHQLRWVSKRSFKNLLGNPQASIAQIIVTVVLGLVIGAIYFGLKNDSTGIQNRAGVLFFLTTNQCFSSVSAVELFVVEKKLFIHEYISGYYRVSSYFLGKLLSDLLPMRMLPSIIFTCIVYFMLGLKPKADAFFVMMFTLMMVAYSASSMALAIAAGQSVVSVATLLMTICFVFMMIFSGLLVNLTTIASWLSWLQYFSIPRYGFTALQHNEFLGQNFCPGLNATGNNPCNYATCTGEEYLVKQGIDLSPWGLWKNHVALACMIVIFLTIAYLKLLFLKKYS
Sequence of Caspase-3 (Homo sapiens) (P42574 whole entry, looked up): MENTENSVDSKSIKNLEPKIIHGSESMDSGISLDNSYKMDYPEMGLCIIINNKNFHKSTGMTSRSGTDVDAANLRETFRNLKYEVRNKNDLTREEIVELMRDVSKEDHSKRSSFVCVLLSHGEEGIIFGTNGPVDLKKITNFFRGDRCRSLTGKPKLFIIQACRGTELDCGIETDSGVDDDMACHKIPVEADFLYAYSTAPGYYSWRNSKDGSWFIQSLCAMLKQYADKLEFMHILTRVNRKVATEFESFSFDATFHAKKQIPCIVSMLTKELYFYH

CCN(Cc1cccnc1)C(=O)c1cccc(Cl)c1[C@]1(C)C(=O)N(Cc2ccc(OC)cc2OC)c2ccc(Cl)cc21
outcome [1]: inactive
AC50 [2]: 23.6 µM (active)
outcome [3]: inactive
AC50 [4]: 6.56 µM (active)
AC50 [5]: 16.9 µM (active)
AC50 [6]: 18.2 µM (active)
AC50 [7]: 10.1 µM (active)
outcome [8]: inactive
AC50 [9]: 24.7 µM (active)
AC50 [10]: 19.4 µM (active)
outcome (BCL2L11 (gene 10018)): inactive
AC50 [11]: 11.4 µM (active)
AC50 [12]: 11.4 µM (active)
outcome [13]: inactive
outcome (Caspase-3 (Homo sapiens)): inactive
outcome [14]: inactive
AC50 [15]: 22.2 µM (active)
AC50 [16]: 12.5 µM (active)
AC50 [17]: 25.8 µM (active)

CCCC(=O)OCCC(C)C
outcome [1]: inactive
outcome [2]: inactive
outcome [3]: inactive
outcome [4]: inactive
outcome [5]: inactive
outcome [7]: inactive
outcome [8]: inactive
outcome [9]: inactive
outcome [18]: inactive
outcome (BCL2L11 (gene 10018)): inactive
outcome [11]: inactive
outcome [12]: inactive
outcome [13]: inactive
outcome (Caspase-3 (Homo sapiens)): inactive
outcome [14]: inactive
AC50 [15]: 50 µM (active)
outcome [16]: inactive
outcome [17]: inactive

CN(C)C(=O)C1(N2CCCCC2)CCN(CC[C@@]2(c3ccc(Cl)c(Cl)c3)CN(C(=O)c3ccccc3)CCO2)CC1
AC50 [1]: 79.4 µM (active)
AC50 [2]: 26 µM (active)
AC50 [3]: 23.7 µM (active)
outcome [4]: inactive
AC50 [5]: 47.2 µM (active)
AC50 [7]: 14.9 µM (active)
outcome [8]: inactive
AC50 [9]: 27.1 µM (active)
outcome [18]: inactive
AC50 (BCL2L11 (gene 10018)): 86.8 µM (active)
outcome [11]: inactive
AC50 [12]: 22.6 µM (active)
outcome [13]: inactive
outcome (Caspase-3 (Homo sapiens)): inactive
outcome [14]: inactive
AC50 [15]: 24.2 µM (active)
outcome [16]: inactive
AC50 [17]: 27.8 µM (active)

CCCCOC(=O)CC(CC(=O)OCCCC)(OC(C)=O)C(=O)OCCCC
outcome [1]: inactive
outcome [2]: inactive
outcome [3]: inactive
outcome [4]: inactive
outcome [5]: inactive
outcome [7]: inactive
outcome [8]: inactive
outcome [9]: inactive
outcome [10]: inactive
outcome (BCL2L11 (gene 10018)): inactive
outcome [11]: inactive
outcome [12]: inactive
outcome [13]: inactive
outcome (Caspase-3 (Homo sapiens)): inactive
outcome [14]: inactive
outcome [15]: inactive
outcome [16]: inactive
outcome [17]: inactive

Oc1ccccc1
outcome [1]: inactive
outcome [2]: inactive
outcome [3]: inactive
outcome [4]: inactive
outcome [5]: inactive
outcome [7]: inactive
outcome [8]: inactive
outcome [9]: inactive
outcome (BCL2L11 (gene 10018)): inactive
outcome [11]: inactive
outcome [12]: inactive
outcome [13]: inactive
outcome (Caspase-3 (Homo sapiens)): inactive
outcome [14]: inactive
outcome [15]: inactive
outcome [16]: inactive
outcome [17]: inactive

CC1=CC(=O)/C(=C(/C)O)C(=O)O1
outcome [1]: inactive
outcome [2]: inactive
outcome [3]: inactive
outcome [4]: inactive
outcome [5]: inactive
outcome [7]: inactive
outcome [8]: inactive
outcome [9]: inactive
outcome [18]: inactive
outcome (BCL2L11 (gene 10018)): inactive
outcome [11]: inactive
outcome [12]: inactive
outcome [13]: inactive
outcome (Caspase-3 (Homo sapiens)): inactive
outcome [14]: inactive
outcome [15]: inactive
outcome [16]: inactive
outcome [17]: inactive

CCCCCCCC[Si](OCC)(OCC)OCC
outcome [1]: inactive
outcome [2]: inactive
outcome [3]: inactive
outcome [4]: inactive
outcome [5]: inactive
outcome [7]: inactive
outcome [8]: inactive
outcome [9]: inactive
outcome (BCL2L11 (gene 10018)): inactive
outcome [11]: inactive
outcome [12]: inactive
outcome [13]: inactive
outcome (Caspase-3 (Homo sapiens)): inactive
outcome [14]: inactive
outcome [15]: inactive
outcome [16]: inactive
outcome [17]: inactive
